In PubChem BioAssay (NCI):
“And” between values parts separate entries of the source, which are not always exact repeats. Equal values may be shown once. About 83,000 compounds went through this panel and 20% of them were active in at least one assay; those are over-represented in the sample as a whole.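 Testing used 96-well plates and a 48-hour single-concentration exposure. Example: -40 means 40% of the starting cells died.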 The source made the active and inactive calls. Rule for the calls: active = growth percent below 10; inactive = the rest.

Each compound was assayed on HL-60(TB) leukemia (assay: NCI-60 one-dose screen, 48 h (100 = growth as untreated, 0 = no growth, -100 = all killed)). Conditions: 10 µM unless noted.
`COc1cc(/C=C2/C=C(c3ccccc3)N(CCc3ccc(S(N)(=O)=O)cc3)C2=O)cc(OC)c1OC` was tested, and the growth was 86.7% (inactive). In the case of `COc1ccc2c(c1)sc1nc(-c3ccccc3)c(-c3ccc(O)c(OC)c3)n12`, the growth is reported as 44.2% (inactive). `O=C1CSC(=S)N1Cc1cccnc1` was tested, and the growth was 13.8% (inactive). For `C=CC[Se]C(=O)Cc1c(C)n(C(=O)c2ccc(Cl)cc2)c2ccc(OC)cc12`, the growth was -53.3% (active). `COc1cc(C(=O)c2ccccc2C(=O)O)c(OC)c2c1CCCC2` was tested, and the growth was 36.8% (inactive) and 97.1% (inactive). With `O=C(Cc1ccccc1)Nc1nc(O)c(/C=C2\C(=O)C=Cc3ccccc32)s1` the growth was 103% (inactive). For `O=C(/C=C/c1ccc(Cl)cc1)c1ccc(O)c(CN2CCN(c3cc4c(cc3F)c(=O)c(C(=O)O)cn4C3CC3)CC2)c1`, the growth was 51.5% (inactive). `CCCNc1nc(SC)nc(-c2cccc(N)c2)c1C#N` was tested, and the growth was 98.9% (inactive). With `CCOC(=O)c1cn2c3c(cc(F)cc3c1=O)C(CC)c1ccccc1C2` (stereo not given) the growth was 94.9% (inactive). In the case of `CCN1CCN(c2cc(C(=O)Nc3nc(-c4cc(OC)c(OC)c(OC)c4)cs3)cc(C(F)(F)F)c2)CC1`, the growth is reported as 41.4% (inactive). With `O=C(O)C1CSC(c2ccccc2)N1` (stereo not given) the growth was 128% (inactive). For `O=C(NCc1cn(Cc2cccc(Oc3ccccc3)c2)nn1)c1cccnc1Nc1ccccc1`, the growth was 32% (inactive). `CCOc1ccc(NC(=O)CSc2oc(-c3ccccc3)nc2S(=O)(=O)c2ccc(F)cc2)cc1` was tested, and the growth was 65.2% (inactive). In the case of `CCOC(=O)c1cnc2c(OC)ccc(OC)c2c1Cl`, the growth is reported as 127% (inactive). With `COc1cc2nc(-c3ccc(C(F)(F)F)cc3)cc(OCCCN3CCC(O)CC3)c2cc1OC` the growth was 27.3% (inactive). `Cn1c(=O)c2[nH]c(N/N=C/c3ccccc3Br)nc2n(C)c1=O` was tested, and the growth was 106% (inactive). For `COc1ccc2nc3cc(Cl)ccc3c(NCCCNC(C)=O)c2c1`, the growth was 57.7% (inactive). For `CC(CN(C)C)CN1c2ccccc2CCc2ccccc21` (stereo not given), the growth was 108% (inactive). In the case of `C[N+]1(CCC[N+]2(C)C[C@@H]3[C@H](C2)[C@@H]2C=C[C@H]3C2)CCOCC1` (stereo not given in full), the growth is reported as 122% (inactive). For `Nc1cc(-c2cccc(OC(F)(F)F)c2)nc2ccc(N3CCCC3)cc12`, the growth was -35.5% (active) and -28.5% (active) and -11.6% (active). In the case of `O=C(O)c1ccccc1C(=O)OC1CCCC2CCCC21` (stereo not given), the growth is reported as 104% (inactive). In the case of `CC1(C)OC(=O)CC1=O`, the growth is reported as 91.5% (inactive). `Cc1ccc(/C=C2\SC(=S)N(c3ccc(F)cc3)C2=O)o1` was tested, and the growth was 82.8% (inactive). For `O=C(Nc1ccccc1)Nc1cccc(Oc2nnc(Cl)c3ccccc23)c1`, the growth was 12.1% (inactive). `CC(C)=C1C=C2CC[C@@H]3[C@](C)(CCC[C@@]3(C)C(=O)O)[C@H]2CC1` was tested, and the growth was 105% (inactive). In the case of `Nc1ccc(N=Nc2ccc(O)cc2)c(N)n1`, the growth is reported as 37% (inactive). `O=C(NC1CCN(Cc2ccccc2)CC1)c1cc2nc(-c3ccc(Cl)s3)cc(C(F)(F)F)n2n1` was tested, and the growth was 58.6% (inactive). In the case of `CCN(CC)S(=O)(=O)c1cccc(-c2ccc3c(NC(=O)C4CC4)n[nH]c3c2)c1`, the growth is reported as 10.3% [6.25 µM] (inactive). With `Cc1ccc2nc3c(n2c1)C(=O)C(=O)c1ccccc1-3` the growth was -59.1% (active). For `CN1CCN(C(=O)[C@]2(C)CC[C@]3(C)CC[C@]4(C)C(=CC(=O)[C@@H]5[C@@]6(C)CCC(=O)NC(C)(C)[C@@H]6CC[C@]54C)[C@@H]3C2)CC1`, the growth was 95.7% (inactive). With `Fc1ccc(CNc2cccc3[nH]c(C(F)(F)F)nc23)cc1` the growth was 55% (inactive). For `CN1CCN(C(=O)[C@]23CCC(C)(C)C[C@@H]2C2=CC[C@@H]4[C@@]5(C)Cc6c([nH]c7ccccc67)C(C)(C)[C@@H]5CC[C@@]4(C)[C@]2(C)CC3)CC1`, the growth was 76.7% (inactive). `COc1ccc(C2CC(c3ccc(Nc4nc(Nc5ccccc5)nc(Nc5ccccc5)n4)cc3)=NN2C(C)=O)cc1` (stereo not given) was tested, and the growth was 95.1% (inactive). For `CCNC(=O)CCCCC(=O)c1c(C)[nH]c(/C=C2\N=C(c3ccc[nH]3)C=C2OC)c1C`, the growth was 66.9% (inactive). In the case of `CCOCC(O)(c1ccc(Cl)cc1)c1ccc(Cl)cc1`, the growth is reported as 106% (inactive). `COc1ccc(C(c2cc(OC)c(OC)c(OC)c2)N2CCN(c3ccccc3)CC2)cc1` (stereo not given) was tested, and the growth was 67.1% (inactive). For `C=C1C(=O)O[C@H]2[C@H]1CC/C(COC(=O)CCC(=O)OC/C1=C/CC[C@@]3(C)O[C@H]3[C@H]3OC(=O)C(=C)[C@@H]3CC1)=C\CC[C@@]1(C)O[C@@H]21`, the growth was -41.9% (active). With `ON1CCCC1` the growth was 82.3% (inactive). With `Cc1cccc2c3c(sc12)C(c1ccc(Cl)cc1)C(C#N)=C(/N=C/c1ccc(Cl)cc1)O3` (stereo not given) the growth was -22% (active). For `COc1ccc2oc3cc(NCCN(C)C)ccc3c(=O)c2c1`, the growth was 22% (inactive).
